From PubChem BioAssay AID1159580 (chemical genetic matrix, 2015)
The whole screen tested about 5,500 compounds, of which about 2,000 (36%) were called active. About 18% were inconclusive and are not listed. Rule as the data show it: active = normalized growth mostly below about 0.91 (no sharp cut-off); inconclusive = no clear call, values can overlap the other calls; inactive = mostly above about 0.92. The list shows a part of the results.

Assay: chemical genetic growth profiling, strain panel (AID 1159580);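 also: tested at 20 µM; growth read once vehicle control cultures reached saturation at 30 °C; 1 = growth at the plate median or of vehicle wells; lower values mean less growth of the strain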
Conditions: growth OD

Measured: normalized growth

O[N+]1=CC=CCC1=S.On1ccccc1=S.[Zn]
active: S. cerevisiae deletion strains, locus YJR043C, strain POL32, hits give low values 0.0664 | S. cerevisiae deletion strains, locus YJR066W, strain TOR1, hits give low values 0.00186 | S. cerevisiae deletion strains, locus YJR075W, strain HOC1, hits give low values 0.0642 | S. cerevisiae deletion strains, locus YKL009W, strain mrt4, hits give low values 0.071 | S. cerevisiae deletion strains, locus YKL068W, hits give low values 0.0609 | S. cerevisiae deletion strains, locus YKL085W, strain MDH1 (second series), hits give low values 0.0543 | S. cerevisiae deletion strains, locus YKL085W, strain MDH1, hits give low values 0.0543 | S. cerevisiae deletion strains, locus YKL160W, strain elf1, hits give low values 0.07 | S. cerevisiae deletion strains, locus YKR001C, strain vps1, hits give low values 0.063 | S. cerevisiae deletion strains, locus YKR026C, strain gcn3, hits give low values 0.0676 | S. cerevisiae deletion strains, locus YKR091W, strain srl3, hits give low values 0.0611 | S. cerevisiae deletion strains, locus YLL001W, strain dnm1, hits give low values 0.059 | S. cerevisiae deletion strains, locus YLL026W, hits give low values 0.0586 | S. cerevisiae deletion strains, locus YLL041C, strain sdh2, hits give low values 0.0589 | S. cerevisiae deletion strains, locus YLR027C, strain aat2, hits give low values 0.0567 | S. cerevisiae deletion strains, locus YLR039C, strain RIC1, hits give low values 0.101 | S. cerevisiae deletion strains, locus YLR058C, strain SHM2, hits give low values 0.0528 | S. cerevisiae deletion strains, locus YLR102C, strain apc9, hits give low values 0.0619 | S. cerevisiae deletion strains, locus YLR113W, strain HOG1, hits give low values 0.14 | S. cerevisiae deletion strains, locus YLR221C, strain rsa3, hits give low values 0.0633 | S. cerevisiae deletion strains, locus YLR258W, strain gsy2, hits give low values 0.0677 | S. cerevisiae deletion strains, locus YLR262C, strain YPT6 (second series), hits give low values 0.0872 | S. cerevisiae deletion strains, locus YLR262C, strain YPT6, hits give low values 0.116 | S. cerevisiae deletion strains, locus YLR268W, strain sec22, hits give low values 0.0675 | S. cerevisiae deletion strains, locus YLR320W, strain mms22, hits give low values 0.0954 | S. cerevisiae deletion strains, locus YLR330W, strain CHS5, hits give low values 0.0529 | S. cerevisiae deletion strains, locus YLR342W, strain FKS1 (second series), hits give low values 0.0696 | S. cerevisiae deletion strains, locus YLR342W, strain FKS1, hits give low values 0.0672 | S. cerevisiae deletion strains, locus YLR357W, strain rsc2, hits give low values 0.128 | S. cerevisiae deletion strains, locus YLR370C, strain arc18, hits give low values 0.0633 | S. cerevisiae deletion strains, locus YLR371W, strain rom2, hits give low values 0.0617 | S. cerevisiae deletion strains, locus YLR384C, strain iki3, hits give low values 0.0637 | S. cerevisiae deletion strains, locus YLR418C, strain cdc73, hits give low values 0.0957 | S. cerevisiae deletion strains, locus YML016C, strain PPZ1, hits give low values 0.0508 | S. cerevisiae deletion strains, locus YML032C, strain rad52, hits give low values 0.0712 | S. cerevisiae deletion strains, locus YML120C, strain ndi1, hits give low values 0.0615 | S. cerevisiae deletion strains, locus YML124C, strain tub3, hits give low values 0.061 | S. cerevisiae deletion strains, locus YMR058W, strain fet3, hits give low values 0.0596 | S. cerevisiae deletion strains, locus YMR078C, strain ctf18, hits give low values 0.0748 | S. cerevisiae deletion strains, locus YMR125W, strain sto1, hits give low values 0.0764 | S. cerevisiae deletion strains, locus YMR129W, hits give low values 0.059 | S. cerevisiae deletion strains, locus YMR205C, strain PFK2, hits give low values 0.0932 | S. cerevisiae deletion strains, locus YMR223W, strain ubp8, hits give low values 0.0633 | S. cerevisiae deletion strains, locus YMR231W, strain pep5, hits give low values 0.0701 | S. cerevisiae deletion strains, locus YMR263W, strain SAP30, hits give low values 0.0599 | S. cerevisiae deletion strains, locus YMR307W, strain GAS1, hits give low values 0.132 | S. cerevisiae deletion strains, locus YNL067W, strain RPL9B, hits give low values 0.0487 | S. cerevisiae deletion strains, locus YNL071W, strain lat1, hits give low values 0.0631 | S. cerevisiae deletion strains, locus YNL128W, strain TEP1, hits give low values 0.0641 | S. cerevisiae deletion strains, locus YNL183C, strain NPR1, hits give low values 0.00323 | S. cerevisiae deletion strains, locus YNL209W, strain ssb2, hits give low values 0.0623 | S. cerevisiae deletion strains, locus YNL233W, strain BNI4, hits give low values 0.0571 | S. cerevisiae deletion strains, locus YNL248C, strain rpa49, hits give low values 0.0755 | S. cerevisiae deletion strains, locus YNL250W, strain rad50, hits give low values 0.0654 | S. cerevisiae deletion strains, locus YNL271C, strain bni1, hits give low values 0.074 | S. cerevisiae deletion strains, locus YNL298W, strain CLA4, hits give low values 0.0625 | S. cerevisiae deletion strains, locus YNL307C, strain MCK1, hits give low values 0.0674 | S. cerevisiae deletion strains, locus YNL322C, strain KRE1 (second series), hits give low values 0.0696 | S. cerevisiae deletion strains, locus YNR049C, strain mso1, hits give low values 0.0598 | S. cerevisiae deletion strains, locus YNR052C, strain pop2, hits give low values 0.0619 | S. cerevisiae deletion strains, locus YOL147C, strain pex11, hits give low values 0.0583 | S. cerevisiae deletion strains, locus YOR001W, strain rrp6, hits give low values 0.0748 | S. cerevisiae deletion strains, locus YOR061W, strain CKA2, hits give low values 0.049 | S. cerevisiae deletion strains, locus YOR069W, strain VPS5, hits give low values 0.0493 | S. cerevisiae deletion strains, locus YOR070C, strain gyp1, hits give low values 0.064 | S. cerevisiae deletion strains, locus YOR080W, strain dia2, hits give low values 0.0707 | S. cerevisiae deletion strains, locus YOR083W, strain WHI5, hits give low values 0.0734 | S. cerevisiae deletion strains, locus YOR106W, strain vam3, hits give low values 0.0661 | S. cerevisiae deletion strains, locus YOR136W, strain idh2, hits give low values 0.0716 | S. cerevisiae deletion strains, locus YOR144C, strain elg1, hits give low values 0.0584 | S. cerevisiae deletion strains, locus YOR184W, strain ser1, hits give low values 0.0698 | S. cerevisiae deletion strains, locus YOR231W, strain MKK1, hits give low values 0.116 | S. cerevisiae deletion strains, locus YOR265W, strain rbl2, hits give low values 0.064 | S. cerevisiae deletion strains, locus YOR270C, strain vph1, hits give low values 0.0915 | S. cerevisiae deletion strains, locus YOR290C, strain snf2, hits give low values 0.0656 | S. cerevisiae deletion strains, locus YOR316C, strain cot1, hits give low values 0.0596 | S. cerevisiae deletion strains, locus YPL051W, strain arl3, hits give low values 0.0708 | S. cerevisiae deletion strains, locus YPL055C, strain LGE1, hits give low values 0.0796 | S. cerevisiae deletion strains, locus YPL078C, strain atp4, hits give low values 0.07 | S. cerevisiae deletion strains, locus YPL106C, strain sse1, hits give low values 0.109 | S. cerevisiae deletion strains, locus YPL240C, strain hsp82, hits give low values 0.0591 | S. cerevisiae deletion strains, locus YPL256C, strain CLN2, hits give low values 0.114 | S. cerevisiae deletion strains, locus YPR119W, strain clb2, hits give low values 0.0639 | S. cerevisiae deletion strains, locus YPR141C, strain kar3, hits give low values 0.0689 | S. cerevisiae deletion strains, locus YPR163C, strain tif3, hits give low values 0.0727 | S. cerevisiae deletion strains, locus YPR167C, strain met16, hits give low values 0.0637 | S. cerevisiae deletion strains, strain wtn01, hits give low values 0.0638 | S. cerevisiae strains, strain wild type, hits give low values 0.0514
